Experiment [1] is described as follows: qHTS assay for small molecules that induce genotoxicity in human embryonic kidney cells expressing luciferase-tagged ATAD5 (AID 651632). Note: % is set by controls: 0 for no effect and ±100 for the full control effect; nearly all actives have a fitted effect of over 15% in size. The procedure, abridged:
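Reporter cells (HEK293T) express luciferase-tagged ATAD5, a protein that accumulates after DNA damage. Treat 16 hr at 37C/5% CO2, add Amplite, wait 30 min at RT, and read luminescence.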

Experiment [2] in a line: qHTS assay for small molecule agonists of the p53 signaling pathway - cell viability (AID 651633; calls by dose curve; note: potency is the fitted concentration of half-maximal effect; nearly all actives have a fitted effect of over 30% in size). The procedure, abridged:
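p53RE-bla cells, seeded at 4,000 per well and rested 5 h at 37 C/5% CO2, received compounds in DMSO for 16 h at 37 C. CellTiter-Glo was then added, and luminescence was read after 30 min at room temperature to gauge cytotoxicity.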
Background: Quantitative high-throughput screening tests each substance at several concentrations.

The nature of experiment [3]: qHTS assay for small molecule disruptors of the mitochondrial membrane potential (AID 720635). Note: potency is the fitted concentration of half-maximal effect. The procedure, abridged: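 HepG2 cells (2,000/well) attached overnight at 37C, then took compound for 1 hr at 37C, 5% CO2. Mito-MPS dye was added for 30 min; fluorescence was read at 490/535 nm (monomers) and 540/590 nm (aggregates).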
Experiment [4] can be described thus: qHTS assay to test for compound auto fluorescence at 590 nm (red) in HepG2 cells (AID 720674). Note: % is set by controls: 0 for no effect and ±100 for the full control effect. The procedure, abridged: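 Rose Bengal sodium served as the red fluorophore standard. HepG2 monolayers (overnight attachment, MEM with 10% FBS) were exposed to test compounds for 1 hr at 37 C and read at Ex 540/Em 590 nm.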
A short description of experiment [5]: qHTS assay to test for compound auto fluorescence at 535 nm (green) in HepG2 cells (AID 720675). Note: % is set by controls: 0 for no effect and ±100 for the full control effect.
The nature of experiment [6]: qHTS assay to test for compound auto fluorescence at 460 nm (blue) in HEK293 cells (AID 720678). Note: % is set by controls: 0 for no effect and ±100 for the full control effect. The procedure, abridged:
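Blue read-out at excitation 405 nm and emission 460 nm follows overnight compound exposure of HEK293 cells at 37C in 5% CO2. Activity is given as auto fluorescence equivalency to triamterene.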

Experiment [7] is described as follows: qHTS assay to test for compound auto fluorescence at 590 nm (red) in HEK293 cells (AID 720679). Note: % is set by controls: 0 for no effect and ±100 for the full control effect. The procedure, abridged:
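Red channel, Ex/Em 540/590nm; signal expressed as equivalency to Rose Bengal sodium. HEK293, 2,000 cells/well, 10% dialyzed FBS; 23 nL compound pinned after 4-5 hr attachment; overnight 37C/5% CO2 before reading.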

Experiment [8] is described as follows: qHTS assay to test for compound auto fluorescence at 535 nm (green) in HEK293 cells (AID 720680). Note: % is set by controls: 0 for no effect and ±100 for the full control effect.
Experiment [9] is described as follows: qHTS assay to test for compound auto fluorescence at 460 nm (blue) in HEK293 cell free culture (AID 720681). Note: % is set by controls: 0 for no effect and ±100 for the full control effect. The procedure, abridged:
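Test compounds were pinned into cell-free culture medium (DMEM with 10% FBS) and fluorescence was read directly at Ex/Em 405/460 nm. Signals were expressed as fluorescence equivalents of triamterene, with DMSO vehicle as control.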

Experiment [10] can be described thus: qHTS assay to test for compound auto fluorescence at 535 nm (green) in HEK293 cell free culture (AID 720682). Note: % is set by controls: 0 for no effect and ±100 for the full control effect. The procedure, abridged:
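Intrinsic compound fluorescence is measured in culture medium containing 10% FBS, with excitation at 485 nm and detection at 535 nm, referenced to fluorescein.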

A short description of experiment [11]: qHTS assay to test for compound auto fluorescence at 590 nm (red) in HEK293 cell free culture (AID 720683). Note: % is set by controls: 0 for no effect and ±100 for the full control effect. The procedure, abridged: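 Tox21 10K library compounds were pinned into cell-free DMEM with 10% FBS and fluorescence was read at excitation 540 nm. Activity is expressed as Rose Bengal sodium equivalency.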
Experiment [12] in a line: qHTS assay to test for compound auto fluorescence at 590 nm (red) in HepG2 cell free culture (AID 720684). Note: % is set by controls: 0 for no effect and ±100 for the full control effect. The procedure, abridged: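 Measured in medium alone (MEM containing 10% FBS) following pintool addition of compound; emission at 590 nm with 540 nm excitation, referenced to Rose Bengal sodium.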
Experiment [13] is described as follows: qHTS assay to test for compound auto fluorescence at 535 nm (green) in HepG2 cell free culture (AID 720686). Note: % is set by controls: 0 for no effect and ±100 for the full control effect.
Experiment [14] can be described thus: qHTS assay to test for compound auto fluorescence at 460 nm (blue) in HepG2 cells (AID 720687). Note: % is set by controls: 0 for no effect and ±100 for the full control effect. The procedure, abridged:
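Cells (2,000/well in MEM with 10% FBS) attached overnight at 37 C, then were exposed to compound or DMSO for 1 hr at 37 C, 5% CO2. Fluorescence read at Ex/Em 405/460 nm, expressed as triamterene-equivalent signal.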

The nature of experiment [15]: qHTS assay for small molecules that induce genotoxicity in human embryonic kidney cells expressing luciferase-tagged ATAD5 - cell viability (AID 651634; calls by dose curve; note: % is set by controls: 0 for no effect and ±100 for the full control effect; nearly all actives have a fitted effect of over 25% in size). The procedure, abridged:
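Seeding of 2,000 HEK293T ATAD5-luciferase cells per well preceded pin-tool compound transfer. Plates sat 15.5 hr at 37C under 5% CO2, then fluorescence was read after 30 min with CellTiter-Fluor.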

The nature of experiment [16]: qHTS assay for small molecule disruptors of the mitochondrial membrane potential - cell viability (AID 720634; calls by dose curve;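 note: human HepG2 liver cancer cells; % is set by controls: 0 for no effect and ±100 for the full control effect; nearly all actives have a fitted effect of over 20% in size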). The procedure, abridged: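 Measuring cytotoxicity alongside mitochondrial potential, the screen quantified ATP by luminescence in HepG2 cells after 1 hr compound incubation and a 30 min room-temperature CellTiter-Glo step.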
Experiment [17] is described as follows: qHTS assay to test for compound auto fluorescence at 460 nm (blue) in HepG2 cell free culture (AID 720685). Note: % is set by controls: 0 for no effect and ±100 for the full control effect. The procedure, abridged:
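Compound (23 nL) or DMSO pinned into cell-free MEM with 10% FBS; blue fluorescence read at 405/460 nm excitation/emission, expressed as auto-fluorescence equivalency to triamterene.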

Experiment [18] has as its target Glucocorticoid receptor (Homo sapiens) (UniProt P04150). Nature of the experiment: qHTS assay to identify small molecule agonists of the glucocorticoid receptor (GR) signaling pathway (AID 720691; active = well fitted activation curve with a large enough effect in the signal ratio in the repeat runs, not every such curve was filed as active; the % refers to the signal ratio; note: % is set by controls: 0 for no effect and ±100 for the full control effect). The settings on record: GR-bla HeLa, beta-lactamase reporter ratio, 18 h; activation: at 62.4 µM (top of the series). The procedure, abridged: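 Reporter read-out: fluorescence intensity following 2 h room-temperature LiveBLAzer B/G FRET substrate loading. Prior step: GR-bla HeLa cells held 4 h, then treated 18 h at 37 C.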

Experiment [19] has the same target. The experiment is described as follows: qHTS assay to identify small molecule antagonists of the glucocorticoid receptor (GR) signaling pathway (AID 720692; active = well fitted inhibition curve with a large enough effect in the signal ratio in the repeat runs, not every such curve was filed as active; the % refers to the signal ratio; note: potency is the fitted concentration of half-maximal effect). The procedure, abridged: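 Dexamethasone (5 nM final) stimulated a stably integrated GRE-beta-lactamase reporter in HeLa cells during 18 h co-incubation with compounds; signal was quantified as fluorescence intensity of B/G FRET substrate after 2 h.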

The structures appear in SMILES notation. A number with no mark means an inactive call. Inconclusive results are not listed. Activity calls are given as the source filed them. Unless noted, calls come from the whole dose curve; as a rule, active = well fitted curve in the direction sought with a large enough effect in the repeat runs; inconclusive = weak or mixed curves; inactive = no such curve, though single readings can be large; an effect the other way counts as inactive or inconclusive.

Results on seven compounds are retold here after PubChem BioAssay (Tox21).

Chain of Glucocorticoid receptor (Homo sapiens) (P04150 whole entry, looked up): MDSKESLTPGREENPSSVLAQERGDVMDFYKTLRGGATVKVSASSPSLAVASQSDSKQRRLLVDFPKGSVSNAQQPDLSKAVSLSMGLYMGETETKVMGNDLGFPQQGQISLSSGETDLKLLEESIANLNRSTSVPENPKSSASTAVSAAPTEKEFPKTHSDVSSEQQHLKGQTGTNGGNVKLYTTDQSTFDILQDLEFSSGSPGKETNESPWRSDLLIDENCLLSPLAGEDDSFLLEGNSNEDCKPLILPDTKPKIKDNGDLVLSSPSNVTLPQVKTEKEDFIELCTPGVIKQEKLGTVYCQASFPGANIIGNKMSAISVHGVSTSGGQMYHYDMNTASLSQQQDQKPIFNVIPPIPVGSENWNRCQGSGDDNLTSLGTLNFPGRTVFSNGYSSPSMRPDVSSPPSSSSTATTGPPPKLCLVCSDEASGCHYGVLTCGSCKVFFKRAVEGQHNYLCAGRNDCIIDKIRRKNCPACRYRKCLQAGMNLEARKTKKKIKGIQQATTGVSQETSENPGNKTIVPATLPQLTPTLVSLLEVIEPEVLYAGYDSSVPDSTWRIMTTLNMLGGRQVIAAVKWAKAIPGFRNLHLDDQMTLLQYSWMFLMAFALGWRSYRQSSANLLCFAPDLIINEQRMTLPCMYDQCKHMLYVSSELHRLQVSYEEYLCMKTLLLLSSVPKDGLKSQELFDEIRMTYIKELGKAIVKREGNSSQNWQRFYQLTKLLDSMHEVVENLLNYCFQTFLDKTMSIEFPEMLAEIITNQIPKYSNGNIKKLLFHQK

As to `CCOC(=O)C1=C(C)NC(C)=C(C(=O)OCC)C1c1ccccc1/C=C/C(=O)OC(C)(C)C`, the Potency result in experiment [1], in experiment [4], in experiment [5], in [6], in [7] and in experiment [8] was “inactive” throughout. Moreover, the Potency result in experiment [9], in experiment [10], in experiment [11], in [12], in [13] and in experiment [14] was “inactive” in each case. The Potency in experiment [2] was 29.8 µM (active); in experiment [3] it was 10.6 µM (active).

With `C=CC(=O)OCCC#N`, the Potency entry in experiment [1], in experiment [15], in experiment [16], in experiment [4], in experiment [5] and in [6] was “inactive” each time. The Potency result in experiment [7], in experiment [8], in experiment [9], in experiment [10], in experiment [12] and in [17] was “inactive” in each case. Also, the Potency entry in experiment [13], in experiment [14] and in experiment [18] was “inactive” in each case.

For `CCCCCCCCCCCCCC[n+]1ccccc1`, the Potency result in experiment [1], in experiment [15], in [16], in experiment [4], in experiment [5] and in [6] was “inactive” in each case. Also, the Potency entry in experiment [7], in experiment [8], in experiment [9], in experiment [10], in experiment [11] and in [12] was “inactive” in each case. In addition, the Potency entry in experiment [13] and in [14] was “inactive” each time. Also, in experiment [3], the Potency is 21.7 µM (active).

In the case of `CN(C)CCCN1c2ccccc2Sc2ccc(C(F)(F)F)cc21`, the Potency entry in experiment [1], in experiment [4], in [5], in experiment [6], in experiment [7] and in [8] was “inactive” each time. Besides, the Potency entry in experiment [9], in experiment [10], in experiment [11], in [17], in [13] and in experiment [14] was “inactive” throughout. For the same compound, the Potency result in experiment [18] was “inactive”. In addition, the Potency in experiment [2] was 29.8 µM (active).

Regarding `Clc1ccc(C(Cn2ccnc2)OCc2c(Cl)cccc2Cl)c(Cl)c1` (stereo not given), the Potency result in [1], in [15], in experiment [16] and in experiment [3] was “inactive” throughout. In addition, in experiment [4], the fluorescence, relative to Rose Bengal was 0.526% [at 18.6 µM]. The fluorescence, % of fluorescein control is -0.003% [at 18.6 µM] in experiment [5] and 0.0431% [at 18.6 µM] in experiment [13]. Besides, the fluorescence, % of triamterene in experiment [6] was -0.277% [at 18.6 µM]. The fluorescence, % of fluorescent control in experiment [7] was -0.295% [at 18.6 µM]; in experiment [9], -0.0423% [at 18.6 µM]; in experiment [11], -0.276% [at 18.6 µM]; in experiment [17], 0% [at 18.6 µM]; in experiment [14], 0.116% [at 18.6 µM]. For the same compound, in experiment [8], the fluorescence, % of fluorescein was 0.16% [at 18.6 µM]. The activity change in experiment [10] is -0.0265% [at 18.6 µM, hits give high values]. In addition, the fluorescence, % of Rose Bengal in experiment [12] was -0.46% [at 18.6 µM].

On to `O=C(O)CCn1c2c(c3ccccc31)C[C@H](NS(=O)(=O)c1ccc(F)cc1)CC2`, for which the Potency result in [1], in experiment [15], in experiment [16], in experiment [3], in experiment [4] and in experiment [5] was “inactive” in each case. Further, the Potency entry in [6], in experiment [7], in experiment [8], in [9], in experiment [10] and in experiment [11] was “inactive” throughout. The Potency result in experiment [12], in experiment [13] and in [14] was “inactive” each time.

For `CCCCCCCCCCOCC(O)CN` (stereo not given), the Potency entry in experiment [1], in experiment [16], in [4], in experiment [5], in experiment [6] and in experiment [7] was “inactive” in each case. The Potency result in experiment [8], in experiment [9], in [10], in experiment [11], in experiment [12] and in [17] was “inactive” in each case. Besides, the Potency result in experiment [13] and in experiment [14] was “inactive” in each case. Moreover, the Potency is 29.8 µM (active) in [2] and 26.8 µM (active) in experiment [19].
